According to the supplement of paper PMC12350171:
Counter-ions that a name gives are not always drawn.

Assays:
Details in all cases: 20 µM
[1] = system: Salmonella enterica typhimurium; assay: growth AUC normalised to DMSO control (fraction of control); higher = less growth inhibition, active = hit call of the paper
Procedure, shortened: (§1)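 Three biological replicates were carried out, with OD578 read hourly for 24 h. Before inoculation at a starting OD578 of 0.01, pathogens were passaged anaerobically twice; plates were pre-reduced mGAM containing 20 μM compound and 1% DMSO, sealed with breathable membranes, and the Haemophilus parainfluenzae medium carried added hemin and NAD. Area under each growth curve was calculated by the trapezoidal rule up to the exponential-to-stationary transition and normalised to DMSO controls on the same plate.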

Shigella flexneri = assay: as above
Procedure, shortened: as §1

Vibrio cholerae = assay: as above
Procedure, shortened: as §1

[2] = system: Yersinia pseudotuberculosis; assay: as above
Procedure, shortened: as §1

P. vulgatus RND KO = assay: growth AUC normalised to DMSO control (median) (fraction of control); higher = less growth inhibition, active = hit call of the paper
Procedure, shortened: (§2)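 Area under the growth curve, calculated by the trapezoidal rule up to entry into stationary phase, was normalised to vehicle wells on the same plate. Strains had been passaged twice overnight without oxygen and then grown in mGAM in 96-well plates from OD578 0.01, each with an approved-drug library compound at 20 μM in 1% DMSO. OD578 was read hourly over 24 h in an anaerobic incubator, and the median of three biological replicates is given.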

P. vulgatus WT = assay: as above
Procedure, shortened: as §2

[3] = system: S. enterica typhimurium WT; assay: as above
Procedure, shortened: as §2

[4] = system: S. enterica typhimurium tolC KO; assay: as above
Procedure, shortened: as §2

Measured: growth AUC normalised to DMSO control
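Throughout, for growth AUC normalised to DMSO control (median): active when median AUC fell below 0.1.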

Nc1ccccc1S(N)(=O)=O [o-Sulfanilamide]
inactive: [1] 0.993 | Shigella flexneri 0.971 | Vibrio cholerae 0.988 | [2] 0.99 | P. vulgatus RND KO 1.01 | P. vulgatus WT 1.01 | [3] 1.01 | [4] 1

CN1CC2c3ccccc3Oc3ccc(Cl)cc3C2C1 (stereo not given) [Asenapine maleate]
inactive: [1] 0.954 | Shigella flexneri 0.974 | [2] 0.976 | P. vulgatus RND KO 0.939 | P. vulgatus WT 0.948 | [3] 0.973 | [4] 0.935
active: Vibrio cholerae 0.837

O=C(O)Cc1cc(I)c(Oc2ccc(O)c(I)c2)c(I)c1 [Tiratricol]
inactive: [1] 0.971 | Shigella flexneri 0.949 | Vibrio cholerae 0.919 | [2] 0.984 | P. vulgatus RND KO 0.817 | P. vulgatus WT 0.824 | [3] 1.01 | [4] 0.993

Cc1cn([C@H]2C=C[C@@H](CO)O2)c(=O)[nH]c1=O [Stavudine]
inactive: [1] 1.01 | Shigella flexneri 1.03 | Vibrio cholerae 1.03 | [2] 0.992 | P. vulgatus RND KO 1 | P. vulgatus WT 1.05 | [3] 1.03 | [4] 1.02

CN1CCN(CC(=O)N2c3ccccc3C(=O)Nc3cccnc32)CC1 [Pirenzepine dihydrochloride]
inactive: [1] 0.993 | Shigella flexneri 1 | Vibrio cholerae 0.988 | [2] 1.01 | P. vulgatus RND KO 1 | P. vulgatus WT 0.98 | [3] 0.999 | [4] 1

O=C(O)c1ccccc1Nc1cccc(C(F)(F)F)c1 [Flufenamic acid]
inactive: [1] 0.992 | Shigella flexneri 0.963 | Vibrio cholerae 0.906 | [2] 0.981 | P. vulgatus RND KO 0.833 | P. vulgatus WT 0.849 | [3] 1.01 | [4] 0.968

NNCCc1ccccc1 [Phenelzine sulfate]
inactive: [1] 1.03 | Shigella flexneri 1.05 | Vibrio cholerae 1.03 | [2] 1.02 | P. vulgatus RND KO 1.1 | P. vulgatus WT 1.16 | [3] 0.994 | [4] 0.955

CC(CN(C)C)CN1c2ccccc2Sc2ccccc21 (stereo not given) [Trimeprazine tartrate]
inactive: [1] 0.988 | Shigella flexneri 0.952 | Vibrio cholerae 0.895 | [2] 0.999 | P. vulgatus RND KO 0.799 | P. vulgatus WT 0.792 | [3] 1 | [4] 0.972

C[C@H](CCC(=O)O)[C@H]1CC[C@H]2[C@@H]3CC[C@@H]4C[C@H](O)CC[C@]4(C)[C@H]3CC[C@]12C [Lithocholic acid]
inactive: [1] 1.01 | Shigella flexneri 1.02 | Vibrio cholerae 1.04 | [2] 1.02 | P. vulgatus RND KO 1.01 | P. vulgatus WT 1.03 | [3] 1 | [4] 0.995

CC(=O)[C@H]1CC[C@H]2[C@@H]3CC=C4C[C@@H](O)CC[C@]4(C)[C@H]3CC[C@]12C [Pregnenolone]
inactive: [1] 1 | Shigella flexneri 0.985 | Vibrio cholerae 0.996 | [2] 1 | P. vulgatus RND KO 1.02 | P. vulgatus WT 1.02 | [3] 0.993 | [4] 0.954

CCN(CC)CCNC(C(=O)OCCC(C)C)c1ccccc1 (stereo not given) [Camylofine chlorhydrate]
inactive: [1] 0.992 | Shigella flexneri 0.991 | Vibrio cholerae 0.953 | [2] 0.997 | P. vulgatus RND KO 1.01 | P. vulgatus WT 1.02 | [3] 1 | [4] 0.973

CCC[C@@H]1C[C@@H](C(=O)N[C@@H]([C@H]2O[C@H](SC)[C@H](O)[C@@H](O)[C@H]2O)[C@@H](C)O)N(C)C1 [Lincomycin hydrochloride]
inactive: Shigella flexneri 0.956 | Vibrio cholerae 0.956 | [2] 0.994 | [3] 0.956 | [4] 0.866
active: [1] 0.904 | P. vulgatus RND KO 0.0196 | P. vulgatus WT 0.0159

CCCN[C@H]1CCc2nc(N)sc2C1 [Pramipexole dihydrochloride]
inactive: [1] 0.989 | Shigella flexneri 0.972 | Vibrio cholerae 0.989 | [2] 0.994 | P. vulgatus RND KO 0.988 | P. vulgatus WT 0.997 | [3] 0.992 | [4] 0.999

c1ccc(CN(CC2=NCCN2)c2ccccc2)cc1 [Antazoline hydrochloride]
inactive: [1] 0.999 | Shigella flexneri 1.01 | Vibrio cholerae 1.01 | [2] 1 | P. vulgatus RND KO 1.03 | P. vulgatus WT 1.05 | [3] 0.996 | [4] 1

Nc1nc(NC2CC2)c2ncn([C@H]3C=C[C@@H](CO)C3)c2n1 [Abacavir sulfate]
inactive: [1] 1.01 | Shigella flexneri 0.989 | Vibrio cholerae 0.989 | [2] 0.971 | P. vulgatus RND KO 0.989 | P. vulgatus WT 1.01 | [3] 1.01 | [4] 1
